Measured values as given in PubChem BioAssay AID1159580 (chemical genetic matrix, 2015).
Several values for one entry are separate records, joined by “and”; a condition that tells them apart may be missing. Equal values may be shown once. About 2,000 (36%) of roughly 5,500 compounds were called active. Another 18% or so got no clear call; they are omitted. No stated cut-off is given here; in the data, active means normalized growth mostly below about 0.91 (no sharp cut-off); inconclusive means no clear call, values can overlap the other calls; inactive means mostly above about 0.92. The list shows a part of the results.

Assay: chemical genetic growth profiling, strain panel (AID 1159580);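 further: tested at 20 µM; growth read once vehicle control cultures reached saturation at 30 °C; 1 = growth at the plate median or of vehicle wells; lower values mean less growth of the strain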
Conditions: S. cerevisiae deletion strains, growth OD

Measured: normalized growth

COc1cc2c3cc1Oc1cc(ccc1O)C[C@@H]1c4c(cc(OC)c(O)c4Oc4ccc(cc4)C[C@@H]3N(C)CC2)CC[N+]1(C)C
inactive: locus YAL021C, strain ccr4, active compounds read low 1 | locus YAL026C, strain drs2, active compounds read low 0.976 | locus YAL030W, strain snc1, active compounds read low 1.01 | locus YBL061C, strain skt5, active compounds read low 1 | locus YBR009C, strain hhf1, active compounds read low 0.943 | locus YBR021W, strain FUR4, active compounds read low 0.998 | locus YBR023C, strain chs3, active compounds read low 0.997 | locus YBR171W, strain sec66, active compounds read low 1.01 | locus YBR229C, strain ROT2, active compounds read low 1 | locus YBR231C, strain swc5, active compounds read low 1.02 | locus YBR279W, strain paf1, active compounds read low 0.991 | locus YCL011C, strain gbp2, active compounds read low 0.954 | locus YCL016C, strain dcc1, active compounds read low 0.939 | locus YCL029C, strain bik1, active compounds read low 0.999 | locus YCL069W, strain vba3, active compounds read low 0.998 | locus YCR088W, strain abp1, active compounds read low 0.997 | locus YDL005C, strain med2, active compounds read low 1 | locus YDL035C, strain GPR1, active compounds read low 1 | locus YDL040C, strain nat1, active compounds read low 1.01 | locus YDL074C, strain BRE1, active compounds read low 1.02 | locus YDL101C, strain DUN1, active compounds read low 1.02 | locus YDL185W, strain tfp1, active compounds read low 1.01 | locus YDL192W, strain arf1, active compounds read low 0.998 | locus YDR001C, strain nth1, active compounds read low 0.972 | locus YDR069C, strain doa4, active compounds read low 1.02 | locus YDR101C, strain arx1, active compounds read low 1 | locus YDR137W, strain rgp1, active compounds read low 1 | locus YDR159W, strain sac3, active compounds read low 0.927 | locus YDR162C, strain NBP2, active compounds read low 1.03 | locus YDR195W, strain ref2 1.01 | locus YDR297W, strain sur2, active compounds read low 1 | locus YDR318W, strain mcm21, active compounds read low 0.994 | locus YDR334W, strain swr1, active compounds read low 0.979 | locus YDR335W, strain msn5, active compounds read low 0.995 | locus YDR388W, active compounds read low 1 | locus YDR392W, strain spt3, active compounds read low 0.769 | locus YDR502C, strain sam2, active compounds read low 1 | locus YEL003W, strain gim4, active compounds read low 1 | locus YEL037C, strain rad23, active compounds read low 0.999 | locus YEL061C, strain CIN8 (second series), active compounds read low 0.967 | locus YEL061C, strain CIN8, active compounds read low 1.01 | locus YER015W, strain faa2, active compounds read low 0.996 | locus YER016W, strain bim1, active compounds read low 0.988 | locus YER110C, active compounds read low 1.01 | locus YER111C, strain swi4, active compounds read low 0.994 | locus YER155C, strain BEM2 (second series), active compounds read low 1.05 | locus YER155C, strain BEM2, active compounds read low 1.02 | locus YER167W, strain BCK2, active compounds read low 1.01 | locus YFR010W, strain ubp6, active compounds read low 0.989 | locus YGL078C, strain dbp3, active compounds read low 0.993 | locus YGL086W, strain mad1, active compounds read low 1.03 | locus YGL167C, strain pmr1, active compounds read low 1 | locus YGL173C, strain kem1, active compounds read low 1 | locus YGL227W, strain vid30, active compounds read low 0.981 | locus YGL240W, strain doc1, active compounds read low 1.02 | locus YGL248W, strain PDE1, active compounds read low 1.02 | locus YGL253W, strain hxk2, active compounds read low 0.978 | locus YGR135W, strain pre9, active compounds read low 0.989 | locus YGR252W, strain gcn5, active compounds read low 0.947 | locus YHR013C, strain ard1, active compounds read low 0.943 | locus YHR027C, strain rpn1, active compounds read low 0.988 | locus YHR030C, strain SLT2, active compounds read low 1 and 0.98 | locus YHR079C, strain IRE1 (second series), active compounds read low 1.01 | locus YHR079C, strain IRE1, active compounds read low 0.981 | locus YHR094C, strain hxt1, active compounds read low 0.996 | locus YHR129C, strain ARP1, active compounds read low 1.02 | locus YHR142W, strain chs7, active compounds read low 1 | locus YHR200W, strain rpn10, active compounds read low 0.993 | locus YIL066C, strain RNR3, active compounds read low 1.01 | locus YIL073C, strain SPO22, active compounds read low 1.07 | locus YIL125W, strain kgd1, active compounds read low 1.01 | locus YIR030C, strain dcg1, active compounds read low 0.997 | locus YJL092W, strain hpr5, active compounds read low 0.988 | locus YJL095W, strain BCK1 (second series), active compounds read low 1 | locus YJL095W, strain BCK1, active compounds read low 1.06 and 0.983 | locus YJL115W, strain asf1, active compounds read low 0.983 | locus YJL129C, strain trk1, active compounds read low 1 | locus YJL134W, strain LCB3, active compounds read low 1.01 | locus YJL154C, strain vps35, active compounds read low 0.992 | locus YJL164C, strain tpk1, active compounds read low 0.957 | locus YJL166W, strain qcr8, active compounds read low 1.04 | locus YJL168C, strain set2, active compounds read low 1.01 | locus YJL187C, strain SWE1 (second series), active compounds read low 1.04 | locus YJL187C, strain SWE1, active compounds read low 1.01 | locus YJR043C, strain POL32, active compounds read low 0.991 | locus YJR066W, strain TOR1, active compounds read low 0.969 | locus YJR075W, strain HOC1, active compounds read low 1.03
